Calls of active or inactive are those of the source.
What was measured:
[1] = compounds binding Alexa647 anti-His antibody – biochemical, small-molecule microarray, 635 nm fluorescence, artefact control for SMM control protein annotation, primary screen (AID 1128); conditions: higher = more signal;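 further: score merges feature fluorescence with signal-to-noise for each printed compound spot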
[2] = system: Human papillomavirus type 1a E7 protein (residues 1-88); test: HPV1a E7 small-molecule binders, primary screen, biochemical, small-molecule microarray, residues 1-88, 635 nm (AID 1129); conditions: small-molecule microarray binding, fluorescence 635 nm; higher = more signal
[3] = biological target: Focal adhesion kinase 1 (Homo sapiens) (UniProt Q05397); test: PTK2 protein binding on printed compound slides – biochemical, small-molecule microarray, 635/667 nm fluorescence, BSA, DTT, primary screen (AID 1130); conditions: 635 nm fluorescence, higher = more signal;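 further: composite of spot emission at 667 nm and signal to noise over triplicate slides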
Chain of Focal adhesion kinase 1 (Homo sapiens) (Q05397 whole entry, looked up): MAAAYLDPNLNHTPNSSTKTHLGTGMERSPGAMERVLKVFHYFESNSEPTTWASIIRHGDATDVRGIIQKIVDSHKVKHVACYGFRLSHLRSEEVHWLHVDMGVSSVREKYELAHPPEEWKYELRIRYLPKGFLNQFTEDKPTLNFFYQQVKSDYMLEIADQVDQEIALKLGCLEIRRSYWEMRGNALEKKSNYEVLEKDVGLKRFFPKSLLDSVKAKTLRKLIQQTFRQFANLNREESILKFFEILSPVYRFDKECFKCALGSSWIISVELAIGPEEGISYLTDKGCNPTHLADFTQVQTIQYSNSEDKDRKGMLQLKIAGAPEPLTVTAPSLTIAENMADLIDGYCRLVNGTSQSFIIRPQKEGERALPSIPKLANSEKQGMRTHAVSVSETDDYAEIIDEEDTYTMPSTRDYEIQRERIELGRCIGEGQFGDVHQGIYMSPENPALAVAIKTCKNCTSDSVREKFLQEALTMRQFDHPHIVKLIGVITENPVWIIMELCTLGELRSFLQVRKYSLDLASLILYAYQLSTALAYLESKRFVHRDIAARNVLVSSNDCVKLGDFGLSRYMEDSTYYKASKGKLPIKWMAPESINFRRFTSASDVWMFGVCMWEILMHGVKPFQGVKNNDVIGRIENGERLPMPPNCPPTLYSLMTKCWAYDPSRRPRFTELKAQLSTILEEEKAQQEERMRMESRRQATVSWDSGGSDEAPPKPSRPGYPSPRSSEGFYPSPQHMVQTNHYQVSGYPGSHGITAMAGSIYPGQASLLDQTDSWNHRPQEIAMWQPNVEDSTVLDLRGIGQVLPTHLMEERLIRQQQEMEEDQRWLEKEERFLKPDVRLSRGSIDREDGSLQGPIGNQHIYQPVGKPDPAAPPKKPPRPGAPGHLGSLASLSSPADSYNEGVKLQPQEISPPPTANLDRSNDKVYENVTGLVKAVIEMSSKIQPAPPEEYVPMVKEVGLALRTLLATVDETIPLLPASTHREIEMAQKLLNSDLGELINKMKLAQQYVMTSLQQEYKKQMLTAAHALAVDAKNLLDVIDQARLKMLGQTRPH

[4] = system: Fibrinogen (Alexa647-labelled); test: Alexa647-fibrinogen binding to printed small molecules – biochemical, small-molecule microarray, 635/667 nm fluorescence, artefact control for SMM control-protein annotation, profiling panel (AID 1131); conditions: fibrinogen-A647 binding fluorescence, higher = more signal;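 further: z-score merges 667 nm fluorescence with per-spot signal-to-noise over triplicate slides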
[5] = biological target: Follistatin (Homo sapiens) (UniProt P19883); test: FST protein binding to printed compounds – biochemical, small-molecule microarray, 635/667 nm fluorescence, primary screen (AID 1132); conditions: 635 nm fluorescence, higher = more signal
Chain of Follistatin (Homo sapiens) (P19883 whole entry, looked up): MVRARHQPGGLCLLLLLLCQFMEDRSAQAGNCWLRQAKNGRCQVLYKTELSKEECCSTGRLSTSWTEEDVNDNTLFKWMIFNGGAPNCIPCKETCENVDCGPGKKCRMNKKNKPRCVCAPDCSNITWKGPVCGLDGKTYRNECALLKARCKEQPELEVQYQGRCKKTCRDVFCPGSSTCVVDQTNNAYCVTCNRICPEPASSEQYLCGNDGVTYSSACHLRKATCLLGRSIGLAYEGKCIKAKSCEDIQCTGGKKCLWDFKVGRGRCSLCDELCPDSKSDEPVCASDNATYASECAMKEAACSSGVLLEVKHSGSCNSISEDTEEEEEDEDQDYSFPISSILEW

[6] = biological target: Fibroblast growth factor 2 (Homo sapiens) (UniProt P09038); test: basic fibroblast growth factor binding to printed compounds – biochemical, small-molecule microarray, 635/667 nm fluorescence, primary screen (AID 1133); conditions: FGF2, fluorescence 635/667, higher = more signal
Chain of Fibroblast growth factor 2 (Homo sapiens) (P09038 whole entry, looked up): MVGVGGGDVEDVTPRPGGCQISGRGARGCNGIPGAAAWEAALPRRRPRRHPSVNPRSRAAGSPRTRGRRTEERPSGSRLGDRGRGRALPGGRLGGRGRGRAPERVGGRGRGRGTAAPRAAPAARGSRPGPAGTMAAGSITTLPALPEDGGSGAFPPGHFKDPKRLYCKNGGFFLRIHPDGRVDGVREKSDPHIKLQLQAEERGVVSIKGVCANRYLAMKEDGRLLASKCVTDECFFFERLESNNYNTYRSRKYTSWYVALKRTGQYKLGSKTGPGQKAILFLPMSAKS

[7] = JC-1 mitochondrial potential readout, lung cancer cells – cell-based, A549, JC-1 fluorescence, basal, 24 h, 100 nL, profiling panel (AID 1138); conditions: higher = more signal;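 further: A549 lung adenocarcinoma cells under basal conditions with no added stimulus; test concentration not given here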
Lefty1 = Lefty1 protein binding to printed compounds – biochemical, small-molecule microarray, 635/667 nm fluorescence, primary screen (AID 1139); conditions: fluorescence 635/667, higher = more signal
[8] = system: wheat germ agglutinin (Triticum aestivum), Alexa647-labelled; test: Alexa647-WGA lectin binding to printed small molecules – biochemical, small-molecule microarray, 635/667 nm fluorescence, artefact control for SMM control-protein annotation, profiling panel (AID 1140); conditions: WGA-A647 binding, 635 nm fluorescence, higher = more signal;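 further: score merges 667 nm feature emission with signal to noise over triplicate slides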
[9] = biological target: Luciferin 4-monooxygenase (Photinus pyralis) (UniProt P08659); test: inhibition of purified Photinus pyralis luciferase – biochemical, luminescence, purified enzyme, 2006 set, primary screen (AID 1141); conditions: purified firefly luciferase, SteadyGlo luminescence, 30 min; higher = more signal, called active from +8 up or from −8 down;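 further: cell-free assay with purified firefly luciferase at 100 ng per well in PBS; test concentration not given here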
Chain of Luciferin 4-monooxygenase (Photinus pyralis) (P08659 whole entry, looked up): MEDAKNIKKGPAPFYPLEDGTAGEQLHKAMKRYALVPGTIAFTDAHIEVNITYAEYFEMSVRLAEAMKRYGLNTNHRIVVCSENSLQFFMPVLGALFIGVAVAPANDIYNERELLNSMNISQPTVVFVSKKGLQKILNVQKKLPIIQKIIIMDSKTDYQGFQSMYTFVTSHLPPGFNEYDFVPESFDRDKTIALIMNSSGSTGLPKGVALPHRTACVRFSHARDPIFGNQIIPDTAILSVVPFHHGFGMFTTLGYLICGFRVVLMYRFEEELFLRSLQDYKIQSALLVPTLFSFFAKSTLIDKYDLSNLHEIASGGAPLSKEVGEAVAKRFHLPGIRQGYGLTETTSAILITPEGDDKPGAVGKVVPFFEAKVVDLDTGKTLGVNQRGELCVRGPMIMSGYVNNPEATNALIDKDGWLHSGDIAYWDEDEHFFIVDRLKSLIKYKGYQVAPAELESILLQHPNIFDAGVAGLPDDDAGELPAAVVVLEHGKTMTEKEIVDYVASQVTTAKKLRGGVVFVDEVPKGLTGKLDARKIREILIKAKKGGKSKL

| SMILES | composite z-score [1] | composite z-score [2] | composite z-score [3] | composite z-score [4] | composite z-score [5] | composite z-score [6] | z-score [7] | composite z-score (Lefty1) | composite z-score [8] | z-score [9] |
| --- | --- | --- | --- | --- | --- | --- | --- | --- | --- | --- |
| C=C(COC)/C(=C/C[C@@H](OC(C)=O)c1cccc(OCCO)c1)c1cc(C(=O)OC)ccc1OC | -1.25 | 0.0995 | -0.453 | -1.09 | 0.954 | 0.202 | 1.37 | 0.499 | -1.12 | -2.09 (inactive) |
| CO[C@H]1COC(=O)CC=C[C@H](C)COC(=O)[C@@H](OCc2ccccc2)C=C[C@@H]1C | 0.507 | -0.67 | -0.3 | -0.418 | 1.56 | 1.83 | 0.33 | 1.69 | -0.726 | -0.275 (inactive) |
| CO[C@H]1COC(=O)[C@H](C)NC(=O)CC=C[C@@H](C)[C@H](NS(=O)(=O)c2ccc(C)cc2)COC(=O)CC=C[C@@H]1C | -0.0701 | -0.64 | -0.522 | -1.3 | 1.28 | 0.708 | 0.507 | 1.35 | -0.955 | -0.217 (inactive) |
| COc1ccc([Si](C)(C)[C@H]2[C@H](CCO)O[C@@]3(C(=O)N(Cc4ccc(N5CCCCC5=O)cc4)c4ccccc43)[C@@H]2C)cc1 | 1.91 | 1.1 | 0.0098 | 0.903 | 1.3 | 0.753 | 1.33 | 1.36 | 1.14 | -1.39 (inactive) |
| COc1cc(CO)cc(I)c1O[C@H]1C=C(C(=O)NCCO)C[C@@H](N(CC2CCCCC2)C(=O)c2cc3ccccc3oc2=O)[C@@H]1O | 0.309 | 0.238 | -0.071 | 1.02 | 0.175 | 1.17 | 0.272 | 0.275 | 0.516 | -0.462 (inactive) |
| CCOC(=O)C1=CC[C@@H](c2ccc(-c3ccc(OCc4ccccc4)cc3)c(OC)c2)N(S(=O)(=O)c2ccc(C)cc2)[C@H]1c1ccccc1 | 1.07 | 1.2 | -0.0822 | 0.978 | 1.2 | 0.275 | 1.63 | 0.329 | 1.05 | -3.26 (inactive) |
| C=C(CCCC)/C(=C/C[C@@H](OC(=O)c1ccncc1)c1ccc(CO)o1)c1cnc2ccccc2c1 | 1.24 | 0.723 | 1.64 | 0.878 | 1.46 | 1.69 | 0.146 | 1.65 | 1.22 | -3.5 (inactive) |
| C[C@]1(C(=O)NCc2ccccc2)c2ccccc2C(=O)N(Cc2cc(C(F)(F)F)cc(C(F)(F)F)c2)[C@H]1c1ccc(CO)cc1 | -0.152 | 1.19 | 0.415 | 0.749 | 1.34 | 1.72 | 0.195 | 0.221 | 0.322 | -0.543 (inactive) |
| CCN1C(C)=C(C(=O)OC)[C@@H](c2ccccc2)N2C(=O)[C@@]3(C(=O)OC)O[C@@]12[C@@H]1C(=O)N(c2ccccc2)C(=O)[C@@H]13 | 1.44 | 0.678 | 0.231 | 0.389 | 0.462 | 1.51 | 0.507 | 1.27 | 0.238 | -0.569 (inactive) |
| C=CC[C@@]12N=C(c3ccc(OCCCO)cc3)O[C@@H]1c1ccccc1CN(Cc1ccccc1)C2=O | 2.93 | 1.18 | 1.05 | 0.639 | 1.33 | 0.761 | -0.309 | 0.239 | 0.65 | -1.79 (inactive) |
| C[C@H]1COC(=O)[C@@H]2CCCN2C(=O)[C@@H](C)COC(=O)[C@@H]2CCCN2C1=O | -0.451 | -0.367 | 0.213 | -0.135 | 0.0429 | 0.1 | 1.05 | 0.308 | -0.468 | -0.515 (inactive) |
| O=C1C2C=CC(C(O)C(c3ccccc3)c3ccccc3)N(Nc3ccc([N+](=O)[O-])cc3)C2C(=O)N1c1ccccc1 (stereo not given) | 1.79 | 1.24 | 0.248 | 0.953 | 1.04 | -0.255 | -0.351 | 0.35 | 1.28 | 1.66 (inactive) |
| CCN1C(C)=C(C(=O)OC)[C@@H](c2ccccc2)N2C(=O)[C@@]3(C(=O)OC)O[C@@]12[C@@H]1C(=O)CCC[C@@H]13 | -0.116 | -0.356 | -0.315 | -1.47 | 1.29 | 1.01 | 0.862 | 1.48 | -1.05 | -2.3 (inactive) |
| CO[C@H]1O[C@H](CO)[C@@H](OC(=O)Nc2ccc3c(c2)OCO3)[C@H](OC(=O)Nc2ccccc2)[C@@H]1OC(=O)Nc1ccccc1 | 1.79 | 1.22 | 1.02 | 0.968 | 1.41 | 1.83 | 0.187 | 0.823 | 0.497 | -0.899 (inactive) |
| CCOC(=O)C[C@H]1[C@H](OC(=O)c2ccccc2-c2ccccc2)[C@@H](NC(=O)C2CCCCC2)c2cc(OCCCO)ccc2N1C(=O)c1ccccc1 | 0.198 | 0.352 | -0.268 | 0.334 | 0.392 | 1.39 | 1.33 | 0.845 | -0.109 | -0.539 (inactive) |
| CCOC(=O)C[C@H]1[C@H](OC(=O)c2ccccc2-c2ccccc2)[C@@H](NC(=O)c2ccc(-c3ccccc3)cc2)c2cc(OCCCO)ccc2N1C(=O)Cc1ccc(OC)cc1 | -0.293 | -0.301 | 0.371 | 0.411 | 0.362 | 0.487 | 0.78 | 0.566 | -0.12 | 0.393 (inactive) |
| O=C1O[C@H](c2ccccc2)[C@H](c2ccccc2)N2[C@H]1[C@@H](C(=O)NC[C@H](O)c1ccccc1)[C@]1(C(=O)Nc3ccc(C#CC4(O)CCCCCC4)cc31)[C@H]2c1ccc(OCCO)cc1 | 2.52 | 1.2 | 0.285 | 0.641 | 1.06 | 1.04 | -1.2 | -0.0254 | 0.959 | -1.23 (inactive) |
| CCC1=C2CN(Cc3ccccc3Br)[C@@H]([C@@H](O)Cc3ccccc3)C2C=CCC1 (stereo not given in full) | 1.23 | 1.13 | 0.172 | 0.455 | 0.651 | 0.209 | -0.7 | 1.25 | 0.291 | -0.852 (inactive) |
| CO[C@@H]1COC(=O)CC=C[C@@H](C)[C@H](OC)COC(=O)CC=C[C@H]1C | 0.0112 | -1.31 | -0.436 | -1.05 | 1.48 | 1.34 | 1.77 | 0.712 | -0.812 | -1.08 (inactive) |
| COC(=O)[C@@]1(Cc2ccc(OC)cc2)[C@H]2c3cc(C(=O)N(C)C)n(CCc4ccc(OC)c(Br)c4)c3C[C@H]2CN1C(=O)c1ccccc1 | 2.28 | 1.23 | 2.29 | 0.891 | 0.85 | -0.763 | 0.37 | -0.545 | 1.37 | 0.253 (inactive) |
| O=C1OCC=C[C@H]2OC34C=CCN(Cc5ccccc5)C(=O)[C@H]3N(CCO)C(=O)[C@@H]4[C@@H]12 (stereo not given in full) | -0.29 | -0.766 | -0.248 | -1.04 | -0.0764 | -1.24 | -0.0233 | 0.0323 | -0.0943 | -3.69 (inactive) |
| COCCOC(=O)N1C(=O)[C@@]2(c3cc(C#CCC(C(=O)OC)C(=O)OC)ccc31)[C@H](c1ccccc1OCCO)N1[C@H](c3ccccc3)[C@H](c3ccccc3)OC(=O)[C@H]1[C@@H]2C(=O)N1CCCCCCC1 | 1.75 | 1.18 | 0.384 | 0.744 | 1.51 | 1.05 | -0.729 | 1.55 | 0.529 | 0.406 (inactive) |
| CCCC[C@@H]1C[C@H]1[C@@H](NC(=O)c1ccccc1)c1ccccc1C(F)(F)F | 0.412 | 1.22 | 0.826 | 1.03 | 0.243 | -0.113 | 0.294 | -0.826 | 1.17 | 1.31 (inactive) |
| C[C@]1(C(=O)NCCN2CCOCC2)c2ccccc2C(=O)N(Cc2ccccc2)[C@H]1c1ccc(CO)cc1 | 1.6 | -0.385 | -0.43 | -0.665 | 0.0342 | -0.256 | -1.19 | -0.718 | -0.208 | 1.47 (inactive) |
| COC(=O)Cn1c(C(=O)N2CCCC2)cc2c1C[C@H]1CN(C(=O)c3ccccc3)[C@@](Cc3ccc(OC)cc3)(C(=O)OC)[C@@H]21 | 1.9 | 1.24 | 1.67 | 0.972 | 0.43 | -0.612 | 1.31 | -0.544 | 1.18 | 1.78 (inactive) |
| C=C(COC)/C(=C/C[C@@H](OC(=O)c1ccncc1)c1ccc(OCCO)cc1)c1cc(C(=O)OC)ccc1OC | 2.06 | 1.21 | 1.21 | 0.791 | 0.59 | 0.334 | 2.2 | 0.716 | 1.3 | -2.22 (inactive) |
| CC(C)NC(=O)[C@@]1(Cc2ccccc2I)c2ccccc2C(=O)N(C2CCCCC2)[C@H]1c1ccc(CO)cc1 | 2.52 | 1.24 | 0.628 | 0.991 | 1.17 | 0.148 | -0.105 | 0.227 | 0.916 | 0.95 (inactive) |
| CO[C@]12C=C(Br)[C@@H](C[C@@H]1c1ccccc1)[C@@]1(CO1)C2=O | -0.22 | -0.0095 | -0.259 | -0.0226 | 0.931 | 0.6 | 0.704 | 0.41 | -0.297 | -0.876 (inactive) |

Source: PubChem BioAssay
